Out of some 350,000 compounds screened, about 220 (0.063%) were called active. Another 4% or so got no clear call; they are omitted. This is one part of a sample in which actives are shown more often than they occur. Calls come from the whole dose curve; as a rule, active = well fitted activation curve with a large enough effect; inconclusive = small, poorly fitted or top-dose-only effect; inactive = no such curve, though single readings can be large or run the other way.
assay: qHTS for Activators of Integrin-Mediated Alleviation for Muscular Dystrophy; details: alpha7betagal myoblasts, beta-gal FDG fluorescence, 48 h; series mostly up to 38.3 µM; activation: at the top concentration; note: nearly all actives have a fitted effect of over 60% in size;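 for activation: 100% = response of the positive control SU9516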
Text: Integrins are a diverse family of transmembrane cell surface receptors that mediate interactions between cells and the extracellular matrix. These heterodimeric proteins are composed of alpha and beta subunits and the a7b1 interacts with laminin in the extracellular matrix and actin of the cell cytoskeleton. Both chains contribute to ligand binding, but the alpha chain mediates the specificity of the interaction. The alpha7beta1 integrin is a major laminin receptor in skeletal, cardiac and vascular smooth muscle. Mutations in the alpha7 integrin gene are responsible for muscular dystrophy in both humans and mice. The alpha7beta1 integrin is also a major modifier of muscle disease progression in various muscle diseases including Duchenne muscular dystrophy, Fukuyama muscular dystrophy and merosin deficient congenital muscular dystrophy type 1A. […] Transcriptional regulation of the alpha7 integrin gene is poorly understood and probably involves multiple transcription factors. The goal of identifying small molecules that enhance alpha7 integrin expression is two-fold: firstly, such molecules would help us gain insight into the complex transcriptional control of alpha7 integrin. It is known that alpha7 integrin expression is tightly controlled during various stages of development, disease and in response to external stimuli. The second goal of the project is to translate the above finding into a therapeutic strategy for muscular dystrophy. […] Thus this project aims to discover small molecule probes that would not only help in gaining a better understanding of the complex regulatory mechanism of alpha7 integrin expression, but also lead to development of pharmacological agents to fight muscular dystrophy. NIH Chemical Genomics Center [NCGC] NIH Molecular Libraries Probe Centers Network [MLPCN] MLPCN Grant: NS058429 Assay Submitter (PI): Dean Burkin, University of Nevada School of Medicine
A total of 250 alpha7betagal+/- myoblasts at passage 13 were dispensed using a mulitdrop from Thermo into black low base tissue culture treated microclear aurora plates in 6 ul media containing DMEM without phenol, 5% FBS, 1x GluMax and 1x Penicillin/Streptomycin. The plates were incubated 16-24 hr at 37C, 5% CO2, 95% humidity covered with low evaporation stainless steel lids from Kalypsys. Compounds were then dispensed using a Kalypsys pintool to deliver 23 nl/well compounds in DMSO (diluted into 6 uL resulting in a 1:260 dilution of compound). The control compound used was the cdk2 inhibitor SU9516 from Tocirs (found in the initial LOPAC screen). The plates were incubated for 48 hours at 37C, 5% CO2, 95% humidity using the same stainless steel lids. After incubation with compound, 5 ul of the media was aspirated using the Kalypsys washer/dispenser and 3 ul of the Mammalian Protein Extraction Reagent (MPER) lysis buffer (Thermo Fisher) was added. The plates were spun at 2000 rpms to remove bubbles and an initial capture was acquired on the Viewlux (Perkin Elmer) with exciation at 480 nm and emission at 540 nm for 25 seconds to omit any auto fluorescent compounds. The plates were then incubated for 10 minutes at room temperature. After incubation, 3 ul of 125 uM Fluorescein di-galactoside (FDG) (Marker Gene Technologies) diluted in PBS with 2 mM MgCl2 and 0.2% betamercaptoethanol (BME) was added, the plates were spun at 2000 rpms and incubated for 30 minutes at room temperature. The plates were again read on the Viewlux with exciation at 480 nm and emission at 540 nm for 25 seconds.
Potency is the fitted concentration of half-maximal effect.

activation, inactive:
C[C@H](CO)N1C[C@H](C)[C@@H](CN(C)C(=O)c2cnccn2)Oc2ncc(Br)cc2C1=O -23.7%, O=C(NCc1nnnn1-c1ccc(Cl)cc1)c1ccc([N+](=O)[O-])o1 -58.1%, CCCCCCN1C[C@H](O)[C@@H](n2cc(C3CC3)nn2)C[C@@H]1c1ccc(Cl)cc1 7.37%, COc1ccc(C)cc1S(=O)(=O)Nc1cc2c3c(c1)CCC(=O)N3CCC2 4.85%, COc1ccc(OC)c(NC(=O)C2CCCN2S(=O)(=O)c2ccc3c(c2)CC(C)N3C(C)=O)c1 (centres undefined) 5.18%, CCCCCCNC(=O)O[C@H]1CN(C(=O)OC(C)C)N(C(=O)OC(C)C)[C@@H]2CN(S(=O)(=O)c3ccc(C)cc3)C[C@]12O -22.2%, CCOC(=O)c1c(C)[nH]c(C)c1C(=O)COC(=O)/C=C/c1cccc([N+](=O)[O-])c1 4.11%, CN(C)C(CNC(=O)c1cccc(S(=O)(=O)N2CCc3ccccc3C2)c1)c1ccccc1 (centres undefined) -22.3%, CC(=O)NC(Cc1ccc(F)c(F)c1)C(=O)NC1CCN(C(=O)c2ccc(C)cc2)CC1 (centres undefined) -16.1%, C/C(=N\NC(=S)NC(C)C)c1ccc(C(C)(C)C)cc1 0.502%, CC(=O)c1ccccc1NC(=O)COC(=O)C1COc2ccccc2O1 (centres undefined) 2.31%, NC(=S)NN=Cc1ccc(OC(=O)COc2cc(Cl)c(Cl)cc2Cl)cn1 -51.9%, CCCCCCN1C[C@@H](O)[C@H](n2cc(COC(=O)c3ccccc3)nn2)C[C@@H]1c1ccc(Cl)cc1 12.9%, CCOC(=O)C1CCN(C(=O)c2ccc3c(=O)n4nc(Nc5ccccc5CC)sc4nc3c2)CC1 -27.7%, C[C@H](O)[C@@H]1C(=O)N2CCc3c([nH]c4ccccc34)[C@@H]2C[C@@H]1N(C)C(=O)Nc1ccc(F)cc1 4.41%, Cc1ccccc1C#CC1=CC(=O)CC(C)(C)C1 -16.2%, O=C1[C@H]2[C@@H](c3ccc(C(F)(F)F)cc3)N[C@]3(CCCN(Cc4ccc(Br)cc4)C3=O)[C@H]2C(=O)N1Cc1ccccc1 -57.5%, Cc1ccc(-c2ccc(CN3C(C(C)C)C(=O)N(Cc4cn(CCC5OCCO5)nn4)CCS3(=O)=O)cc2)cc1 (centres undefined) -36.9%, CSC1=NN(c2ccccc2)CN(c2ccccc2)N1C 21.1%, COc1cccc(N2CCN(C3CC(=O)N(c4ccc(Cl)cc4)C3=O)CC2)c1 (centres undefined) -12.2%, O[C@H]1C[C@H](c2ccc(Cl)cc2)N(Cc2cccs2)C[C@@H]1n1cc(C2CC2)nn1 -51.5%, Cc1onc(-c2ccccc2)c1-c1nnc(COC(=O)c2ccc(N(C)C)cc2)o1 -37.3%, COc1ccc(S(=O)(=O)N2CCC(C(=O)NCCC(=O)Nc3ccccc3OC)CC2)cc1 -6.92%, O=C(NCCc1cccc(F)c1)C1CC(O)CN1C(=O)Nc1ccccc1 (centres undefined) 3.57%, COc1cc(C(=O)OCCCN2CCOCC2)cc(OC)c1OC -16.1%, Cc1ccc(-c2ccc(CN3C(C)C(=O)N(Cc4cn(CCC5OCCCO5)nn4)CCS3(=O)=O)cc2)cc1 (centres undefined) 2.44%, COc1ccc(CCNC(=O)CN(c2ccccc2)S(=O)(=O)c2ccccc2)cc1 3.57%, O=C(NCCN1CCOCC1)C1CCN(S(=O)(=O)c2ccccc2)CC1 11.1%, COc1ccccc1NC(=O)C(CC(=O)O)Cc1cc(C)cc(C)c1 (centres undefined) -10.1%, CC(C)NC(=O)Nc1ccc2c(c1)C(=O)N([C@H](C)CO)C[C@H](C)[C@@H](CN(C)Cc1ccc(C(F)(F)F)cc1)OCCCC[C@@H](C)O2 2.43%, CSc1ncnc2c1ncn2CCCNCc1ccco1 -0.506%, C[C@H](CO)N1C[C@H](C)[C@@H](CN(C)S(=O)(=O)c2ccc(Oc3ccccc3)cc2)OCc2cn(nn2)CCCC1=O -14.8%, C[C@H]1CN([C@@H](C)CO)S(=O)(=O)c2ccc(Br)cc2O[C@H]1CN(C)C(=O)c1cnccn1 -27.4%, CSc1ncnc2c1ncn2CCCNCC1CCCCC1 -8.29%, CC(C)N=C1CCCC1C(=S)SSC(=S)C1CCCC1=NC(C)C (centres undefined) -59.1%, COc1cccc(NC(=O)N(C)C[C@@H]2Oc3ncc(Br)cc3C(=O)N([C@@H](C)CO)C[C@H]2C)c1 -11.6%, CCOc1ccc(S(=O)(=O)NCCC(=O)NNC(=O)c2ccc(F)cc2)cc1 16.7%, Cc1ccc(NC(=O)Cn2sc3ccccc3c2=O)cc1 -59%, CNC(=O)C[C@H]1C(=O)N(c2ccc(OC)cc2)C[C@@H]1Cc1ccccc1 25.2%, C[C@H](CO)N1C[C@H](C)[C@H](CN(C)C(=O)c2ccncc2)OCc2ccccc2-c2c(n(C)c3ccccc23)C1=O -13%, Cc1nc(-c2ccc(F)cc2)c(CC(=O)N(C)CC(=O)Nc2c(C)cccc2C)s1 7.81%, O=C(NN=Cc1ccc2c(c1)CCC2)c1ccccc1O -8.45%, CCN1CCN(CCNC(=O)c2ccc3c(c2)NC(=O)/C(=C\c2cccc(Cl)c2)S3)CC1 18.1%, COc1cccc(OCC(=O)NCCS(=O)(=O)N2CCN(c3ccccc3)CC2)c1 -8.47%, CCOC(=O)c1cnn2c(SC)ncnc12 -0.493%, CCOC(=O)C=Cc1ccc(C(=O)OCC)[nH]1 -34.3%, COc1ccccc1C(=O)NC(=S)Nc1ccc(N2CCOCC2)cc1 13.2%, CCCc1ccc(S(=O)(=O)N2CCN(C(=O)c3cc(C)on3)CC2)cc1 -5.39%, CC1(C)CN(Cc2cccnc2)C(=O)[C@H]1CC(=O)Nc1ccc(Br)cc1 8.33%, CC1(c2cccc(Br)c2)NC(=O)N(CC(=O)NCCC2=CCCCC2)C1=O (centres undefined) 4.18%, COc1cc(C(=O)N2CCOC23CCN(Cc2ccccc2)CC3)cc(OC)c1OC -6.04%, c1ccc(Cn2nnc3c(NCC4CC4)ncnc32)cc1 -2.86%, Cc1ccc(CN(C)C[C@@H]2OCc3cnnn3CCCC(=O)N([C@@H](C)CO)C[C@H]2C)cc1 10.6%, O=C1[C@H]2[C@@H](c3ccc(C(F)(F)F)cc3)N[C@]3(CCCN(Cc4ccc(Cl)cc4)C3=O)[C@H]2C(=O)N1Cc1ccccc1 -56.5%, O[C@@H]1C[C@H](c2ccccc2)N(Cc2cccs2)C[C@H]1n1cc(C2CC2)nn1 8.05%

Potency, active:
COc1cccc(N2C(=O)CC(N3CCc4ccccc4C3)C2=O)c1 (centres undefined) 10 µM, Cc1ccc(-c2nc(C)sc2CC(=O)OCC(=O)Nc2c(F)cccc2F)cc1 12.6 µM, O=C1CCc2cc(S(=O)(=O)Nc3ccc(C(F)(F)F)cc3)cc3c2N1CC3 11.2 µM, CNC(=S)N1CCC(NC(=O)C(Cc2ccc(F)cc2)NC(C)=O)CC1 (centres undefined) 3.16 µM

From PubChem BioAssay AID624291 (National Center for Advancing Translational Sciences (NCATS), 2012)
